High-throughput results from PubChem BioAssay.
Rows were chosen to be rich in hits. Some 19% of all compounds tested hit in one or more screens of this group.
HT1080 IDH1KD tx – toxicity to HT-1080 IDH1 knockdown cells (counter line) | HT-1080 IDH1 knockdown viability, ATP luminescence, 48 h | Potency, µM (highest dose often 46.1 µM), actives largely listed as cytotoxic | 2% of 360,000 active | AID 686971
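IDH1KD HT-1080 cells, 750/well, RPMI + 5% FBS; compound pinned after 2 h settling; 48 h, 37 °C; CellTiter-Glo luminescence; % activity normalised to DMSO and no-cell wells; curves fitted, classed by r2 and efficacy.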
DT40 TDP1 CPT – growth inhibition of DT40 Tdp1-/-;hTDP1 cells with camptothecin (screen for TDP1 inhibitors) | chicken DT40 Tdp1-/-;hTDP1 cells + 20 nM CPT, ATP luminescence, 48 h | Potency, µM (series often up to 46.2 µM), actives largely listed as inhibitors | 12% of 420,000 active; also: nearly all actives have a fitted effect of over 55% in size
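Cell growth measured by CellTiter-Glo luminescence after a minimum 48 h, 37 C compound exposure with 20 nM CPT in Tdp1-knockout DT40 cells stably expressing hTDP1, seeded 400/well; qHTS titration format.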
TDP1 cell noCPT – qHTS for Inhibitors of human tyrosyl-DNA phosphodiesterase 1 (TDP1): qHTS in cells in absence of CPT; DT40 Tdp1-/- hTDP1 cells, no CPT, ATP luminescence, 48 h; Potency, µM (series often up to 46.2 µM), hits mostly inhibitors; 15% of 420,000 active; AID 686978, 2013; also: nearly all actives have a fitted effect of over 55% in size
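DT40 Tdp1-/-;hTDP1 cells, no CPT (DMSO vehicle only), 400 cells/well; compounds pin-transferred; ≥48 hr, 37 °C; CellTiter-Glo 30 min RT dark, luminescence read.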
KB-V1 cytotox – kills drug-selected multidrug resistant KB-V1 cells; KB-V1 MDR cells viability, CellTiter-Glo, 72 h; Potency, µM (doses to about 46.1 µM), usual class: cytotoxic; 3.4% of 400,000 active; AID 1347076; also: nearly all actives have a fitted effect of over 60% in size
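KB-V1, DMEM (no phenol red) + 10% FBS; cpd pin-transferred, titration series; 72 h, 37 degrees C; CellTiter-Glo, luminescence. Data normalized, curve-fit.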
KB-3-1 cytotox – kills parental KB-3-1 adenocarcinoma cells | KB-3-1 viability, CellTiter-Glo ATP luminescence, 72 h | Potency, µM (top dose mostly 46.1 µM), hits mostly cytotoxic | 1.4% of 400,000 active | AID 1347075; also: nearly all actives have a fitted effect of over 60% in size
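Screening of KB-3-1 cells (DMEM, 10% FBS, phenol-red free) ran from lowest to highest compound concentration; after 72 h at 37 °C viability was read luminescently and curves fitted.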
HT1080-NT tox – kills 2HG-producing HT-1080-NT fibrosarcoma cells. HT-1080-NT fibrosarcoma viability, CellTiter-Glo ATP luminescence, 48 h. Potency, µM (highest dose often 46.1 µM), usual class: cytotoxic. 1.6% of 360,000 active. AID 686970;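 also: NT is the 2HG producing partner of a matched IDH1 knockdown line; nearly all actives have a fitted effect of over 55% in size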
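Fibrosarcoma NT cells, 750 per well in 5% FBS RPMI, were exposed to compound for 48 hours. Viability: CellTiter-Glo luminescence.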
Large screens that a line does not name were inactive. Calls follow the shape of the dose curve; as a rule, active = well fitted curve in the direction sought with a large enough effect; inconclusive = small, poorly fitted or top-dose-only effect, or another doubt; inactive = no such curve, though single readings can be large; an effect the other way counts as inactive or inconclusive.

CCc1ccc(CN2C(=O)c3ccccc3C2C(=O)NC2CCCCCC2)cc1 (configuration not stated)	none (no result: HT1080 IDH1KD tx, HT1080-NT tox)
Cc1ccc2c(c1)c1c3n2CC(=C2C(=O)OC(C)(C)OC2=O)NC3CCC1 (configuration not stated)	DT40 TDP1 CPT 21µM, TDP1 cell noCPT 21µM, KB-V1 cytotox 21µM, HT1080-NT tox inconclusive
Cc1cc(OCc2cc(C(=O)N(C)C(C)c3ccccn3)no2)cc(C)c1Cl (configuration not stated)	DT40 TDP1 CPT 18µM, TDP1 cell noCPT inconclusive, KB-V1 cytotox inconclusive
COc1ccc(-c2cc(C(=O)N3CCCC(C(F)(F)F)C3)c3ccccc3n2)cc1 (configuration not stated)	DT40 TDP1 CPT inconclusive, TDP1 cell noCPT inconclusive
Cc1ccc(N2C(SCC(=O)O)=NC(=Nc3cccc(C)c3)C23CCCC3)cc1	none
Cc1nn(-c2ccccn2)c2nc(-c3cccs3)cc(C(=O)NCc3ccco3)c12	DT40 TDP1 CPT 23µM, TDP1 cell noCPT 23µM, KB-V1 cytotox inconclusive, KB-3-1 cytotox inconclusive
Cc1cc(Oc2ccc(Br)cc2)nc(SCC(=O)c2ccccc2)n1	DT40 TDP1 CPT 23µM, TDP1 cell noCPT 21µM, KB-V1 cytotox inconclusive
Cc1nc(SCC(=O)OCc2ccccc2)c(C#N)c(-c2ccccc2)c1C(=O)Nc1ccccc1	DT40 TDP1 CPT inconclusive, TDP1 cell noCPT inconclusive
O=C1/C(=C/c2ccco2)N=C(N2CCCCC2)N1c1ccccc1	DT40 TDP1 CPT 21µM, TDP1 cell noCPT 18µM
O=C(N/N=C/C=C/c1ccco1)c1ccccc1Cl	DT40 TDP1 CPT inconclusive, TDP1 cell noCPT 16µM
C[C@@H]1CN([C@H](C)CO)C(=O)CCCn2nncc2CO[C@H]1CN(C)Cc1cccc(C(F)(F)F)c1	DT40 TDP1 CPT 21µM
CN(C)S(=O)(=O)c1ccc2c(c1)C(=NNC(N)=O)c1cc(S(=O)(=O)N(C)C)ccc1-2	DT40 TDP1 CPT 16µM, TDP1 cell noCPT inconclusive, KB-V1 cytotox inconclusive
CCOC(=O)N1CCN(C(=O)CN(c2ccccc2F)S(=O)(=O)c2ccc(C)cc2)CC1	DT40 TDP1 CPT inconclusive, TDP1 cell noCPT inconclusive (no result: HT1080 IDH1KD tx, HT1080-NT tox)
CCCC1=NN(C(=O)Cc2ccc(OC)c(OC)c2)C(O)(C(F)(F)F)C1 (configuration not stated)	none
CCOc1cc(C)cc2oc(=O)cc(-c3ccccc3)c12	DT40 TDP1 CPT 13µM, TDP1 cell noCPT 21µM, KB-V1 cytotox inconclusive
CCCNC(=O)N1CCCN(S(=O)(=O)c2ccc3c(ccn3CC)c2)CC1	KB-V1 cytotox inconclusive (no result: HT1080 IDH1KD tx, DT40 TDP1 CPT, TDP1 cell noCPT, HT1080-NT tox)
Cc1ccc2c(c1)[C@H]1[C@H](CO2)[C@H](c2ccccc2)[C@]2(C)C(=O)N(Cc3ccc(F)cc3)CC(=O)N12	DT40 TDP1 CPT inconclusive, TDP1 cell noCPT 21µM, KB-3-1 cytotox inconclusive, HT1080-NT tox inconclusive
COc1ccc(OC)c(/C(C)=N/Nc2ccc(C(=O)O)cc2)c1	none
OC(CNC1CCCC1)COCCOc1ccc(Br)cc1 (configuration not stated)	DT40 TDP1 CPT inconclusive, TDP1 cell noCPT inconclusive, KB-V1 cytotox inconclusive
CC(=O)Nc1ccc(NC(=O)C(Cc2ccccc2)NS(=O)(=O)c2ccc3c(c2)oc(=O)n3C)cc1 (configuration not stated)	none (no result: HT1080 IDH1KD tx, HT1080-NT tox)
COc1ccc(N2CCCC2=N)c(OC)c1	none
CC12CCC(C(=O)n3c1nc1ccccc13)C2(C)C (configuration not stated)	DT40 TDP1 CPT 18µM, TDP1 cell noCPT 21µM
C=CCn1c(SCC(=O)NC2CCCC2)nc2ccccc21	DT40 TDP1 CPT inconclusive, TDP1 cell noCPT inconclusive, KB-V1 cytotox inconclusive
O=[N+]([O-])c1cccc(CSc2nc3ccccc3[nH]2)c1	DT40 TDP1 CPT inconclusive, TDP1 cell noCPT inconclusive, KB-V1 cytotox inconclusive
CCN(CC)C(=O)CCCOc1ccc(Cl)cc1Cl	DT40 TDP1 CPT inconclusive, TDP1 cell noCPT inconclusive
